Screening data from PubChem.
G9a block: qHTS Assay for Inhibitors of Histone Lysine Methyltransferase G9a. G9a H3K9 monomethylation, AlphaScreen, 2 h. Potency, µM (doses to about 102 µM), for the others: at the highest dose activity, negative = inhibition, hits mostly inhibitors. 350,000 tested, 8.8% active. AID 504332, 2011; also: % is scaled to controls: 0 for no effect and ±100 for the full control effect; nearly all actives have a fitted effect of over 75% in size
Target sequence (Q96KQ7 913-1193 limits assumed): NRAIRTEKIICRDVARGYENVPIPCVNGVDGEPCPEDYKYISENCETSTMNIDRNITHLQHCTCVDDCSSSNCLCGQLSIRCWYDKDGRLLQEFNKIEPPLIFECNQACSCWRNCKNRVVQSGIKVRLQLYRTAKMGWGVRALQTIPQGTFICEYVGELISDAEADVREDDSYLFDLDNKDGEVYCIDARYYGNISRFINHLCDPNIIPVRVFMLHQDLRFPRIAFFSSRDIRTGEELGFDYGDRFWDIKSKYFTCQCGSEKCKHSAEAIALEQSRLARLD
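AlphaScreen read-out: biotin-H3K9 peptide (500 nM) methylation by 20 nM enzyme with 20 uM SAM, 2 h at room temperature after 15 min compound preincubation; anti-monomethyl H3K9 antibody plus donor/acceptor beads, 10 min dark.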
HP1b chromo inh: HTS for Inhibitors of HP1-beta Chromodomain Interactions with Methylated Histone Tails | Chromobox protein homolog 1 (Homo sapiens), P83916 | AlphaScreen HP1-beta / biotin-H3K9me3 peptide binding | Potency, µM (titrated, usually from 114 µM), for inactives: at the top dose activity change, negative = inhibition, usual class: inhibitors | 390,000 tested, 0.56% active | AID 540317, 2011; also: nearly all actives have a fitted effect of over 70% in size
Target sequence (P83916 whole entry, looked up): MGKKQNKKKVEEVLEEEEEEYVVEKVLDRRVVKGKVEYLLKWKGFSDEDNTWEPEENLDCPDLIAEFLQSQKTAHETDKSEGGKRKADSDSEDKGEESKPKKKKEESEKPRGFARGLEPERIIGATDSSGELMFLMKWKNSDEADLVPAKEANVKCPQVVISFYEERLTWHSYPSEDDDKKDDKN
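Compound inhibition of the preformed complex between 50 nM HP1-beta and 50 nM biotinylated H3K9me3 peptide was read by AlphaScreen. Buffer was PBS pH 7.4 with 0.01% Tween-20. Incubations ran 30 min at room temperature, with 10 ug/mL donor/acceptor beads.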
PLK1 PBD block: qHTS for Inhibitors of PLK1-PDB (polo-like kinase 1 - polo-box domain): Primary Screen; Potency, µM, without a hit: max response, negative = inhibition, usual class: inhibitors; Serine/threonine-protein kinase PLK1 (Homo sapiens), P53350; Plk1 PBD binding of FITC phosphopeptide, fluorescence polarization; 360,000 tested, 2.8% active; AID 720504, 2013; also: series mostly up to about 57 µM; % is scaled to controls: 0 for no effect and ±100 for the full control effect; nearly all actives have a fitted effect of over 65% in size
ALOX12 inh: Primary qHTS assay for inhibitors of human arachidonate 12S-lipoxygenase (ALOX12): Round 2. Potency, µM (highest dose often 108 µM), for inactives: at the top dose activity change, negative = inhibition, usual class: inhibitors. purified 12hLO, xylenol orange hydroperoxide absorbance. Polyunsaturated fatty acid lipoxygenase ALOX12 (Homo sapiens), P18054. 580,000 tested, 1.1% active; also: % is scaled to controls: 0 for no effect and ±100 for the full control effect
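Purified human 12hLO (150 nM final) in 25 mM Hepes, 0.01% Triton X-100, pH 7.0 was preincubated 15 min at room temperature with compound. Then 40 uM arachidonic acid was added, 30 min. Hydroperoxide was read by Fe-XO absorbance ratio 573/405 nm.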
BAZ2B inh: qHTS Assay for Inhibitors of BAZ2B; Bromodomain adjacent to zinc finger domain protein 2B (Homo sapiens), Q9UIF8; AlphaScreen BAZ2B-H3K14Ac peptide displacement; Potency, µM (doses to about 114 µM), without a hit: top-dose activity change, negative = inhibition, hits mostly inhibitors; 360,000 tested, 4.4% active; also: % is scaled to controls: 0 for no effect and ±100 for the full control effect; nearly all actives have a fitted effect of over 60% in size
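BAZ2B 50 nM plus b-H3(5-23)K14Ac 50 nM, PBS pH 7.4/0.01% Tween-20, 30 min RT; compound added (max 110 uM), 30 min RT; streptavidin donor/Ni-chelate acceptor beads 10 ug/mL final, 20 min dark; AlphaScreen read.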
JMJD2A Tudor: qHTS Assay for Inhibitors of JMJD2A-Tudor Domain; Lysine-specific demethylase 4A (Homo sapiens), O75164; AlphaScreen JMJD2A-Tudor / H3K4me3 peptide binding; Potency, µM (titrated, usually from 114 µM), for the others: at the highest dose activity change, negative = inhibition, usual class: inhibitors; 390,000 tested, 4.4% active; AID 504339, 2011; also: % is scaled to controls: 0 for no effect and ±100 for the full control effect; nearly all actives have a fitted effect of over 50% in size
An asterisk follows results filed as active; i = inactive; ? = inconclusive; nt = not tested or not shown; [ ] = remark or other dose. This is a sample that favours compounds with a hit; in the whole collection about 9% have one here. Calls follow the shape of the dose curve; as a rule, active = well fitted curve in the direction sought with a large enough effect; inconclusive = small, poorly fitted or top-dose-only effect, or another doubt; inactive = no such curve, though single readings can be large; an effect the other way counts as inactive or inconclusive. Potency is read from the fitted curve at half-maximal effect.

SMILES	G9a block	HP1b chromo inh	PLK1 PBD block	ALOX12 inh	BAZ2B inh	JMJD2A Tudor
Cc1ccc(S(=O)(=O)N2CCC(C(=O)OCc3c(C)noc3C)CC2)cc1C	40µM*	29%	-4%	-6%	6%	-4%
O=C1C=CC(=O)C(CNc2ccc(C(=O)OCc3ccccc3)cc2)=C1	nt	40µM*	13µM*	16µM*	nt	40µM*
Cn1c2c(c3ccccc31)CN(C(=O)Nc1ccc(Cl)cc1Cl)CC2	nt	nt	nt	i	nt	nt
Clc1ccc(-c2nc3ccccn3c2Nc2ccc3c(c2)OCCO3)s1	18%[59 µM]	?	nt	25µM*	14%	45µM*
C=CCNCCOCCOc1ccccc1-c1ccccc1	nt	-26%	-8%	?	79µM*	50µM*
CCc1ccc(N2C(=O)C3C(C2=O)N2CCCN2C3c2ccccc2)cc1 (configuration not stated)	-31%[59 µM]	7%	-7%	?	-16%	-17%
COc1ccc2c(=O)c3c(=O)n(Cc4ccco4)c(-c4ccc(C)cc4)nc3oc2c1	?	9%	-9%	?	?	89µM*
Cc1noc(C)c1CN1CCCC(N)C1 (configuration not stated)	nt	nt	nt	51%	nt	nt
Cc1ccc(NC(=O)CSc2ccccc2C(=O)Nc2ccc3c(c2)OCCCO3)cc1	nt	nt	nt	10µM*	nt	nt
Cc1ccc(NC(=O)C(=O)NN)cc1	50µM*	19%	-13%	-1%	?	-13%
COC(=O)C1=C(C)N(C)C(=S)NC1c1ccc(Cl)cc1 (configuration not stated)	2%[59 µM]	16%	0%	?	-21%	-4%
CC(C)Cc1ccc(CC(=O)O)cc1	11µM*	nt	nt	-13%[22.9 µM]	nt	nt
COc1ccc(CC(=O)NNc2ncnc3c2cnn3Cc2ccccc2)cc1OC	nt	?	27µM*	166%	-7%	-26%
Cc1cccc(C(=O)NCCc2nnc(SCC(=O)Nc3nc(C)cs3)n2C)c1	25%	23%	-7%	-7%	7%	-6%
CC1CN(C(=O)COC(=O)c2ccc(C#N)cc2)CC(C)O1 (configuration not stated)	50µM*	39%	4%	12%	-25%	-2%
Cn1c(-c2cnn(-c3ccccc3)c2-n2cccc2)n[nH]c1=S	8.9µM*	13%	-4%	?	-37%	8.9µM*
S=c1nc(-c2sccc2OCc2ccc(Cl)cc2Cl)[nH][nH]1	45µM*	-14%	?	28µM*	?	-8%[11.4 µM]
COc1ccc2[nH]c3c(N4CCc5ccccc5C4)ncnc3c2c1	45µM*	-18%	6%	?	?	?
NC(=O)c1cccc(-c2ccnc3c2CC(C(=O)NCCc2ccccc2)O3)c1 (configuration not stated)	nt	nt	1%	?	nt	nt
CC(=C/c1ccco1)/C=N/NC(=O)Cc1cccn1C	?	-4%	-12%	?	45µM*	-15%[57.1 µM]
C=CCn1c(C(c2ccccc2)c2ccccc2)n[nH]c1=S	10µM*	23%	-24%	-24%	-30%	-18%[57.1 µM]
CN(CCCNC(=O)c1nc2ccccc2c(=O)[nH]1)C(=O)c1ccc(Br)cc1	nt	nt	nt	-7%	nt	nt
O=C1N[C@@H](Cc2c[nH]c3ccccc23)COC(=O)[C@@H](Cc2ccc(F)cc2)C/C=C\C[C@H]1CC(=O)N(CCO)Cc1ccccc1	nt	2%	-6%	-10%	nt	?
CCOc1ccc(C2Nc3cccc4cccc(c34)N2)cc1OC	10µM*	50µM*	-20%	350%	-39%	?
Cc1ccc(C(=O)CSc2cc(C)[nH]c(=O)n2)cc1	-9%[0.501 µM]	-4%	-29%	?	45µM*	?
SMILES	G9a block	HP1b chromo inh	PLK1 PBD block	ALOX12 inh	BAZ2B inh	JMJD2A Tudor
CCN(CC)C(=O)N1C[C@@H](Oc2cccnc2)C[C@@H]1C(=O)NCCOC	nt	nt	nt	42%	nt	nt
CCOC(=O)Cc1ccc(NC(=O)Nc2cc3c(cc2N2CCCCC2)n(C)c(=O)n3C)cc1	-5%[59 µM]	10%	nt	-23%	2%	-30%
CCN(CCCNC(=O)CCCn1c(=O)[nH]c2ccccc2c1=O)c1cccc(C)c1	13µM*	-12%	?	0%	?	-28%[57.1 µM]
CC1(C(=O)NCc2ccccc2Br)CCN1Cc1ccc(-c2ccccc2)o1 (configuration not stated)	nt	nt	-15%	-12%	nt	nt
CCN(CC)C(=O)C1CCCN(Cc2ccccc2C(F)(F)F)C1 (configuration not stated)	?	?	3%	?	79µM*	4.5µM*
CCN(CC)c1ncnc2c1ncn2[C@H]1CN(CCOC)C[C@@H](CO)O1	nt	nt	-3%	-5%	nt	nt
C#CCOCCOCCOCCNc1nc(N2CCN(C(=O)Cn3cc(CCCN=C(N)N)nn3)CC2)nc(N2CCN(C(=O)[C@H](CCCCN)n3cc(CCCC)nn3)CC2)n1	-2%[2.33 µM]	36%	4%	?	79µM*	-35%
c1ccc(-c2cc3ccccc3[nH]2)cc1	nt	26%	-6%	-6%	-5%	-9%
COc1ccccc1NC(=S)NCCSc1ccc(Cl)cc1	-4%	36%	-2%	2%	-30%	-2%
CCOC(=O)N1CCN(C2=C(NS(=O)(=O)c3ccc(C)cc3)C(=O)c3ccccc3C2=O)CC1	22µM*	20µM*	?	?	8.9µM*	22µM*
OCCNc1nc(Nc2ccc(Br)cc2)nc2ccccc12	50µM*	29%	?	?	-17%	-23%
Cc1ccc(S(=O)(=O)N2CCCc3cc(NC(=O)c4ccc(F)c(F)c4)ccc32)cc1	12%[59 µM]	-6%	nt	-3%	-18%	-23%
CSc1ccc(NC(=O)NCCCN2CCC(Cc3ccccc3)CC2)cc1	?	-10%	-6%	?	40µM*	?
O=C(NC(=S)NCc1ccc2c(c1)OCO2)c1ccccc1	?	-10%	-12%	16µM*	?	-29%
Cc1ccc(S(=O)(=O)c2cc(Nc3ccccc3)ccc2O)cc1	17%[2.33 µM]	-11%	-30%	?	50µM*	?
